PubChem BioAssay (NCATS)
Values joined by “and” are separate entries in the source; they are usually repeats but may differ in a detail not shown here. Equal entries are not always repeated. Records with an inconclusive call do not appear. A call without a number means that no potency is given here. Active and inactive are the calls of the source. Calls come from the whole dose curve; as a rule, active = well fitted curve in the direction sought with a large enough effect; inconclusive = small, poorly fitted or top-dose-only effect, or another doubt; inactive = no such curve, though single readings can be large; an effect the other way counts as inactive or inconclusive.

Experiments:
[1] = Primary qHTS for inhibitors of nuclear receptor binding SET domain protein 2 (NSD2) in an RCH-ACV wild type WT cells (2C) (AID 1645877); note: nearly all actives have a fitted effect of over 70% in size; note: potency is the fitted concentration of half-maximal effect
[2] = biological target: Catechol O-methyltransferase (Homo sapiens) (UniProt P21964); assay: Confirmatory Screen for Target Class Profiling of Small Molecule Inhibitors of Methyltransferases (AID 1745852); conditions: MTase-Glo luminescence, SAH detection, recombinant enzyme; measured here: COMT max response; stronger effect = lower value
[3] = biological target: Guanidinoacetate N-methyltransferase (Homo sapiens) (UniProt Q14353); assay: as above; conditions: activity change, negative = inhibition: at 57.3 µM (top of the series) unless noted
[4] = biological target: Nicotinamide N-methyltransferase (Homo sapiens) (UniProt P40261); assay: as above; conditions: MTase-Glo luminescence, SAH detection, recombinant enzyme; measured here: NNMT max response; stronger effect = lower value
[5] = biological target: Phenylethanolamine N-methyltransferase (Homo sapiens) (UniProt P11086); assay: as above; conditions: MTase-Glo luminescence, SAH detection, recombinant enzyme; measured here: PNMT max response; stronger effect = lower value
[6] = biological target: Glutathione peroxidase 1 (Homo sapiens) (UniProt P07203); assay: Primary qHTS Assay for Inhibitors of Recombinant Selenoprotein Glutathione Peroxidase 1 (GPX1) (AID 1845191); note: nearly all actives have a fitted effect of over 65% in size
Method in brief: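 10 nM GPX1 + cpd, 30 min RT; start w/ 1 mM GSH, 0.5 mM cumene hydroperoxide, 0.5 mM NADPH, 100 nM GR, 0.01% BSA; buffer 50 mM Tris-HCl pH 7.5, 2 mM EDTA, 150 mM NaCl; Fl 340/450, 0 & 15 min.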

[7] = biological target: Phospholipid hydroperoxide glutathione peroxidase GPX4 (Homo sapiens) (UniProt P36969); assay: Primary qHTS Assay for Inhibitors of Recombinant Selenoprotein Glutathione Peroxidase 4 (GPX4) (AID 1845192); note: nearly all actives have a fitted effect of over 65% in size
Method in brief: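 NADPH consumption, followed by fluorescence at 340/450 nm between 0 and 15 min, reports GPX4 activity via coupled glutathione reductase (100 nM). Enzyme 200 nM was pre-exposed to compound 30 min; 0.5 mM cumene hydroperoxide and 1 mM GSH served as substrates.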

[8] = biological target: Luciferin 4-monooxygenase (Photinus pyralis) (UniProt P08659); assay: Primary firefly luciferase (FLuc) qHTS assay for identification of artifact compounds. (AID 1845220); note: nearly all actives have a fitted effect of over 60% in size
Method in brief: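 Compounds sat 15 min at room temperature with 10 uM luciferin and 10 uM ATP (pH 7.6 Tris acetate). Firefly luciferase (10 nM final) was then added, and luminescence was read 5 min later. Data normalized to no-enzyme and DMSO controls were Hill-fitted.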

[9] = Primary fluorescence-based thiol-reactive (MSTI) qHTS assay for identification of artifact compounds. (AID 1845221); note: nearly all actives have a fitted effect of over 65% in size; note: potency is the fitted concentration of half-maximal effect
Method in brief: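 One-hour, room-temperature, dark incubation of compound with 4 uM MSTI in PBS (pH 7.4, 2% DMSO) precedes a fluorescence read at 525 nm excitation, 598 nm emission; Hill-equation fitting yields concentration-response values.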

[10] = tested on: Nanoluciferase (engineered Oplophorus gracilirostris luciferase); assay: Primary Nanoluciferase (NLuc) qHTS assay for identification of artifact compounds. (AID 1845222)
Method in brief: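 Luminescence from secreted NLuc (filtered, 1:55-diluted S16 cell medium) read 5 min after Nano-Glo substrate; compounds preincubated 15 min, RT. Hill fits of inhibition normalized to DMSO and no-enzyme.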

[11] = Primary redox qHTS assay for identification of artifact compounds. (AID 1845223)
Method in brief: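 Amplex Red (25 uM) and HRP (250 mU/mL) in HBSS, with compounds for 15 min, then 250 uM DTT for 30 min, room temperature, dark. Fluorescence 525/598 nm read; normalized to DMSO and 10 uM DA3003; Hill fit.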

Glutathione peroxidase 1 (Homo sapiens), sequence (P07203 whole entry, looked up): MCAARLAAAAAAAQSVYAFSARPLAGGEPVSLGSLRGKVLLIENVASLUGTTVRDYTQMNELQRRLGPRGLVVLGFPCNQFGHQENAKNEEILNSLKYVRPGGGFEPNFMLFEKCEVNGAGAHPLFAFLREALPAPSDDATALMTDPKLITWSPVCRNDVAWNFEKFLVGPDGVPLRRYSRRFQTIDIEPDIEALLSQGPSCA
Nicotinamide N-methyltransferase (Homo sapiens), sequence (P40261 whole entry, looked up): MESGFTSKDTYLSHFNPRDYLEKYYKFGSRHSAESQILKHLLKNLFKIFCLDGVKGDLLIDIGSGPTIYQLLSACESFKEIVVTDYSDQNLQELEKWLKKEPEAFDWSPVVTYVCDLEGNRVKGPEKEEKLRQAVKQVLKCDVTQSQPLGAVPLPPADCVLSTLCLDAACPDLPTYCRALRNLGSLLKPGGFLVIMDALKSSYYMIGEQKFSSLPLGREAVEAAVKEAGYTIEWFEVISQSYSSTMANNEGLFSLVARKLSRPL
Phenylethanolamine N-methyltransferase (Homo sapiens), sequence (P11086 whole entry, looked up): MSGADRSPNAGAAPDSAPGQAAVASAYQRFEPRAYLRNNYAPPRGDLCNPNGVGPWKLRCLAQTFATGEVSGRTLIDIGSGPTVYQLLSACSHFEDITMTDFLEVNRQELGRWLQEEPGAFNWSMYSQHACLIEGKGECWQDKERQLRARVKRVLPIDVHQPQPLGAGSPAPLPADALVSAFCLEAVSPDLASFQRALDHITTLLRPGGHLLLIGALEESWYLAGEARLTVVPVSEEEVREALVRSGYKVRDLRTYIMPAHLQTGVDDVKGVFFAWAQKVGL
Phospholipid hydroperoxide glutathione peroxidase GPX4 (Homo sapiens), sequence (P36969 whole entry, looked up): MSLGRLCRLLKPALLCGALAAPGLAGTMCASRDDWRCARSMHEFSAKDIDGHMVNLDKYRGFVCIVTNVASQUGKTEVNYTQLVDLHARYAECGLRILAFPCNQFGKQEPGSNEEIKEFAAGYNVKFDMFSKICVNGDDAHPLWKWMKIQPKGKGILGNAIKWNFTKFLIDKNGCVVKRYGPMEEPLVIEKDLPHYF
Catechol O-methyltransferase (Homo sapiens), sequence (P21964 whole entry, looked up): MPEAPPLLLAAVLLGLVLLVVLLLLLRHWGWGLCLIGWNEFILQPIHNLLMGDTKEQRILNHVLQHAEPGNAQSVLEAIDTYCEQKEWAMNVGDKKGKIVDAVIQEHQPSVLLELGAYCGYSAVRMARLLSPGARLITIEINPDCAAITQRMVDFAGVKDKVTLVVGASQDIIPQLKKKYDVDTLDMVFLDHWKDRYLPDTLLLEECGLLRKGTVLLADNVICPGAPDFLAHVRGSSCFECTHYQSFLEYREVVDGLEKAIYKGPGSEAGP

Row | Compound | Potency [1] | activity [2] | activity change, negative = inhibition [3] | activity [4] | activity [5] | Potency [6] | Potency [7] | Potency [8] | Potency [9] | Potency [10] | Potency [11]
1 | CCC(C(=O)O)c1ccc(N2Cc3ccccc3C2=O)cc1 (centres undefined) | inactive |  |  |  |  |  |  |  |  |  | 
2 | CCN(CC)CCN(Cc1ccc(-c2ccc(C(F)(F)F)cc2)cc1)C(=O)Cn1c(SCc2ccc(F)cc2)nc(=O)c2c1CCC2 | 3.65 µM (active) | -2.67% | 0% | -45.6% | -1.88% | inactive | inactive | inactive | inactive | inactive | inactive
3 | COC(=O)C1=CO[C@@H](O[C@@H]2O[C@H](CO[C@@H]3O[C@H](COC(=O)/C=C/c4cc(OC)c(O)c(OC)c4)[C@@H](O)[C@H](O)[C@H]3O)[C@@H](O)[C@H](O)[C@H]2O)[C@@H]2C(CO)=CC[C@H]12 | inactive | -63.8% | -1.94% [at 19.1 µM] | -1.52% | -1.68% | inactive | inactive | inactive | 7.93 µM (active) | inactive | inactive
4 | NC[C@@](O)(c1ccc(Cl)cc1)c1ccc(-c2cn[nH]c2)cc1 | 4.59 µM (active) and 4.68 µM (active) | 1.95% | 0% | -0.549% | -0.0519% | inactive | inactive | inactive | inactive | inactive | inactive
5 | O=C(c1ccccc1)c1ccc2nc(NC(=O)c3csc(C4CCN(c5ncnc6ccsc56)CC4)n3)[nH]c2c1 | 4.59 µM (active) | -7.12% | 0.0948% | -42% | -13.7% | inactive | inactive | inactive | inactive | inactive | inactive
6 | C/C=C/c1cc(OC)c2c(c1)[C@@H](C)[C@@H](c1ccc(O)c(OC)c1)O2 | 14.2 µM (active) | -61.3% | -6.75% | -7.01% | -5.03% | inactive | inactive | inactive | inactive | inactive | inactive
7 | CCS(=O)(=O)N1CCN(c2ccc(Nc3ncc(C(N)=O)c(NC4CC4)n3)cc2)CC1 | 258 nM (active) and 417 nM (active) | -6.02% | 0% | -70.8% | -8.46% | inactive | inactive | inactive | 2.99 µM (active) | inactive | inactive
8 | CN(c1ccccc1CNc1nc(Nc2ccc3c(c2)CC(=O)N3)ncc1C(F)(F)F)S(C)(=O)=O | 1.03 µM (active) | -5.57% | -2.47% | -47.3% | -5.42% | inactive | inactive | inactive | 10.6 µM (active) | inactive | inactive
9 | COc1cc(/C=C/C(=O)OC[C@H]2O[C@@](CO)(O[C@H]3O[C@H](CO)[C@@H](O)[C@H](O)[C@H]3O)[C@@H](OC(=O)/C=C/c3ccc(O)c(OC)c3)[C@@H]2O)ccc1O | inactive | -51% | -4.9% [at 19.1 µM] | -6.08% | -2.86% | inactive | inactive | inactive | 3.54 µM (active) | inactive | inactive
